In the library only some 19% were active in any assay of this set; here they are far more common.
TDP1 cell CPT: DT40-hTDP1 cell growth loss with CPT; Potency, µM (titrated, usually from 46.2 µM), for inactives: at the highest dose activity change, negative = growth inhibition, actives largely listed as inhibitors; 420,000 tested, 12% active; chicken DT40 Tdp1-/-;hTDP1 cells + 20 nM CPT, ATP luminescence, 48 h; further: potency means the concentration at half of the fitted maximal effect; nearly all actives have a fitted effect of over 55% in size
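Chicken DT40 Tdp1-/- cells stably complemented with human TDP1 were seeded at 400 cells/well in medium containing 20 nM camptothecin, exposed to pin-transferred compounds, and grown at 37 °C for at least 48 hr. Viability was read as ATP luminescence.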
DT40 TDP1 no CPT: qHTS for Inhibitors of human tyrosyl-DNA phosphodiesterase 1 (TDP1): qHTS in cells in absence of CPT | AID 686978, 2013 | DT40 Tdp1-/- hTDP1 cells, no CPT, ATP luminescence, 48 h | Potency, µM (series often up to 46.2 µM), for inactives: at the highest dose activity change, negative = growth inhibition, most hits filed as inhibitors | 420,000 tested, 15% active; further: potency means the concentration at half of the fitted maximal effect; nearly all actives have a fitted effect of over 55% in size
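Growth kinetics read by CellTiter-Glo luminescence after ≥48 hr at 37 °C. Cells: DT40 Tdp1-/- stably carrying human TDP1, 400 per well, compound exposure in the absence of CPT (DMSO vehicle).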
ELG1 repair inh: ELG1-dependent DNA repair inhibition; HEK293T ELG1-luciferase reporter, luminescence, 16 h; DNA damage induced by 5-fluorouridine; Potency, µM (highest dose often 46.1 µM), inactives show top-dose activity change, negative = inhibition, most hits filed as inhibitors; 330,000 tested, 2.3% active; further: potency means the concentration at half of the fitted maximal effect; nearly all actives have a fitted effect of over 55% in size
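Reporter activity after DNA damage by 5-fluorouridine is monitored. Compound-treated cells incubate 16 hr at 37 °C, then ONE-Glo is added for 30 min before luminescence reading.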
TDP1 inh: blocks human tyrosyl-DNA phosphodiesterase 1 | Potency, µM (highest dose often 130 µM), for inactives: top-dose activity change, negative = inhibition, hits mostly inhibitors | 350,000 tested, 0.28% active | Q9NUW8 | AID 485290 | recombinant TDP1, AlphaScreen DNA substrate cleavage; further: potency means the concentration at half of the fitted maximal effect; nearly all actives have a fitted effect of over 40% in size
Target sequence (Q9NUW8 whole entry, looked up): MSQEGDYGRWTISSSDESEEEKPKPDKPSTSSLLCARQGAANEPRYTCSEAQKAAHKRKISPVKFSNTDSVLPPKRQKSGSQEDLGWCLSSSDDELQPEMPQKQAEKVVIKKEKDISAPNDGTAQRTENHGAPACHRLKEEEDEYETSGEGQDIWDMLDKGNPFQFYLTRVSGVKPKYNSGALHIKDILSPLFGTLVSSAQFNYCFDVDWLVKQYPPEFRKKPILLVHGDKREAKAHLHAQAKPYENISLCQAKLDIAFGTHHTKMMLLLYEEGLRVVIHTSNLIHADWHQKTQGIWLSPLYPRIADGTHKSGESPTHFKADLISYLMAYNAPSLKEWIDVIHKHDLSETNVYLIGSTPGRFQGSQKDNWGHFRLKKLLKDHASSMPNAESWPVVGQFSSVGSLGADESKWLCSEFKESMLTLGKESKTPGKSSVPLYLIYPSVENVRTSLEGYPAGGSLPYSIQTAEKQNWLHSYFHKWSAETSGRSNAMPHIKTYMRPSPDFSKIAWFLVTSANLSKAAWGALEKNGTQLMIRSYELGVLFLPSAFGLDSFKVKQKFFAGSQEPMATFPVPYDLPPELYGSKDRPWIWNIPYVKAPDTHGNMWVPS
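E. coli-derived human Tdp1, 1 nM final. Cpd preinc 15 min RT; substrate 15 nM final, 5 min RT; AS bead mix 10 ug/ml final, 10 min RT. Signal loss = tyrosine-FITC cleavage. No-enzyme wells = max signal.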
IL-1B inflam inh: inflammasome signaling inhibition, IL-1 beta readout | THP-1 LPS/ATP IL-1B secretion, AlphaLISA, 16 h; hits give low values | activity change, % at 57.5 µM | 360,000 tested, 4.7% active | AID 743279; in the data active means activity change below about -50%; inconclusive means mostly about -30% to -49%
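THP-1 cells pretreated 1 hr with compounds (up to 57.5 uM final), then stimulated with LPS (250 ng/mL final) plus ATP (1.25 mM final); secreted IL-1B measured by AlphaLISA after 16 hr, decreased signal indicating inhibition.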
Giardia kill: Giardia lamblia killing; Giardia lamblia trophozoite viability; activity change, % at 7.66 µM, hits read low; 340,000 tested, 0.15% active; in the data active means activity change below about -80%; inconclusive means between about -30% and that limit;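 further: parasites exposed to compound for two days anaerobically before the ATP read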
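Anaerobic 48 hrs incubation at 37 deg C of 100 trophozoites/well with test compounds; ATPLite 1-Step luminescence, 15-30 min RT, reports cellular ATP as viability.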
The depositor's hits bear a star; ? = inconclusive; · = not tested or not shown; [ ] = dose if it differs, or a comment. Unless noted, the call rests on the fitted dose curve; in most records, active means well fitted curve in the direction sought with a large enough effect; inconclusive means small, poorly fitted or top-dose-only effect, or another doubt; inactive means no such curve, though single readings can be large; an effect the other way counts as inactive or inconclusive. On the % scale 0 is the no-effect control and ±100 the full control effect.

SMILES	TDP1 cell CPT	DT40 TDP1 no CPT	ELG1 repair inh	TDP1 inh	IL-1B inflam inh	Giardia kill
NS(=O)(=O)c1ccc(CNc2nc(-c3cccnc3)nc3ccccc23)cc1	?	15µM*	?	·	?	0
COc1cc(NC(=O)c2ccno2)cc(C(=O)Nc2cccc(C(F)(F)F)c2)c1	?	16µM*	?	5%	-6	5
COc1cccc(Cn2c(C(C)n3c(C)nc4ccccc43)nc3ccccc32)c1 (stereo not given)	?	12µM*	·	·	21	·
CC(=O)Nc1ccc(/C=N/NC(=O)c2cc(-c3ccco3)nc3ccccc23)cc1	-24%	?	-14%	0%	30	-3
O=C1CCCc2c1oc1c2CCCC1	16%	-5%	·	·	1	-7
CN1C(=O)NC(c2cccc(F)c2)C2=C1CC(C)(C)CC2=O (stereo not given)	1%	14%	9%	·	2	0
Cc1c(C(=O)NCCCN2CCCCC2)oc2ccc3c(c12)C(O)CC1(CCCCC1)O3 (stereo not given)	?	16µM*	8%	5%	-4	16
CCCOC(=O)c1[nH]c2c(c1C)C(=O)CC(c1ccc(OC)c(OC)c1)C2 (stereo not given)	?	-20%	-3%	0%	16	6
CC(=O)NC12CC3CC(C1)CC(C(=O)Nc1nc4ccc(F)cc4s1)(C3)C2	?	26µM*	-20%	7%	?	2
Cc1cccc(-c2nc3ccccc3c(=O)n2NC(=S)N(C)C)c1	9.2µM*	8.2µM*	9%	5%	-2	-8
COC(=O)C[C@H]1C=C[C@H](NC(=O)Nc2ccccc2OC)[C@@H](CO)O1	3%	-1%	·	·	-16	·
CCOc1ccccc1Nc1ncnc2c1c(-c1ccccc1)cn2-c1ccc(OC)cc1	?	?	·	5%	·	·
COc1ccc(N2CCN(C(=O)CSc3n[nH]c(-c4ccccc4)n3)CC2)cc1	?	?	·	5%	·	·
COc1ccc(C)cc1S(=O)(=O)N1CCN(C)CC1c1ccccc1 (stereo not given)	?	-14%	5%	1%	-5	27
OC(CN1CCN(C(c2ccccc2)c2ccccc2)CC1)c1ccc(Br)cc1 (stereo not given)	18µM*	?	?	·	-1	7
CCOC(=O)c1c(NC(=O)CSc2nncs2)sc(C)c1-c1ccccc1	?	?	?	-3%	-15	-15
O=C(Nc1ccn(-c2ccccc2)n1)c1ccc(S(=O)(=O)N2CCCCCC2)cc1	?	?	5.2µM*	2%	-29	4
COc1ccc(NC(=O)CSc2nnc(NC(=O)Nc3ccccc3)s2)c(OC)c1	0%	-7%	·	3%	·	·
CC(O)CNCCCCOc1ccc(OCc2ccccc2)cc1 (stereo not given)	23µM*	?	?	-5%	-56*	-3
C=C1C=C(C)n2ncc(C(=O)Nc3cccc4cnccc34)c2N1	16µM*	11µM*	·	·	·	·
Cc1ccc(-c2nnn(CC(=O)N(CC(=O)NC3CCCCC3)c3ccc(F)c(Cl)c3)n2)o1	13µM*	21µM*	?	0%	27	0
COc1ccccc1NC(=O)c1c[nH]c2ccccc12	-30%	?	?	·	8	3
Cc1cccn2c(=O)c(/C=C(\C#N)C(=O)NC3CCS(=O)(=O)C3)c(Oc3ccc(F)cc3)nc12 (stereo not given)	?	21µM*	-9%	-6%	-25	33
Clc1cccc(CN2CCc3c([nH]c4ccccc34)C2)c1	?	?	?	·	-98*	-24
CC(=O)NCCNc1nc2cc(-c3ccccc3)sc2c(=O)n1C	?	?	·	·	49	·
SMILES	TDP1 cell CPT	DT40 TDP1 no CPT	ELG1 repair inh	TDP1 inh	IL-1B inflam inh	Giardia kill
CC(C)(C)c1ccc(C(CC(=O)O)NC(=O)C23CC4CC(CC(C4)C2)C3)cc1 (stereo not given)	-6%	-10%	1%	·	-14	-4
COc1ccc(NC(=O)NCC2CCN(Cc3ccccc3F)CC2)c(OC)c1	0%	4%	·	2%	·	·
CS(=O)(=O)Nc1cc2occ(NC=O)c(=O)c2cc1Oc1ccccc1	2%	-23%	·	·	·	·
Nc1cc(N)c2c(c1)C(=O)c1ccccc1-2	-12%	?	·	·	?	-3
COc1ccc2c(c1)C1C=CCC1C(c1cc3c(cc1Br)OCO3)N2 (stereo not given)	?	18µM*	-8%	10%	7	1
COc1ccc([C@H]2C[C@@H](n3cc(C4CC4)nn3)[C@H](O)CN2CC2CCCCC2)cc1	?	21µM*	·	·	-55*	·
CCNS(=O)(=O)c1ccc(NC(=O)c2ccc(Cn3cc(Br)cn3)o2)cc1	?	?	?	4%	-16	13
COCCNC(=S)N(CCc1c(C)[nH]c2ccc(C)cc12)Cc1ccco1	?	?	?	8%	-12	4
C1=Cc2ccccc2/C1=C\c1cc[cH-]c1.[Fe+2].c1cc[cH-]c1	11µM*	?	·	·	·	·
COc1ccc(-c2nc(CSCC(=O)NC3CCN(Cc4ccccc4)CC3)c(C)o2)cc1OC	?	?	?	2%	-7	-9
Cc1cccc(CN2CCC(CNc3ncnc4onc(-c5ccc(Cl)cc5)c34)CC2)c1	?	?	·	1%	·	·
COc1cc2nc(N(CCCN(C)C)C(=O)c3ccc(S(=O)(=O)N(C)C4CCCCC4)cc3)sc2cc1OC	?	16µM*	-5%	·	-79*	15
CCC(C(=O)Nc1cc(C)cc(C)n1)c1ccccc1 (stereo not given)	-22%	?	·	·	·	0
COc1ccc(Nc2ncnc3onc(-c4ccc(Cl)cc4)c23)cc1Cl	18µM*	16µM*	·	-1%	·	·
COc1cc(NC(=O)c2nccnc2N)cc(C(=O)Nc2cccc(C(F)(F)F)c2)c1	?	?	0%	0%	58	3
COc1ccc(/C=C2\SC(=O)NC2=S)cc1OC	10µM*	?	?	8%	-74*	-7
